This passage reports Potency and activation results from PubChem BioAssay (Tox21).

“And” between values parts separate entries of the source, which are not always exact repeats. Equal values may be shown once. Inconclusive results are not listed. The source holds several records for some structures; these can differ, active in one and inactive in another. The source made the active and inactive calls. Unless noted, calls follow the shape of the dose curve; as a rule, active = well fitted curve in the direction sought with a large enough effect in the repeat runs; inconclusive = weak or mixed curves; inactive = no such curve, though single readings can be large; an effect the other way counts as inactive or inconclusive.

Assay [1] can be described thus: qHTS assay for identifying genotoxic compounds that show differential cytotoxicity against isogenic chicken DT40 cell lines with known DNA damage response pathways - wild type cell line (AID 743012). Also: nearly all actives have a fitted effect of over 60% in size. Also: potency is read from the fitted curve at half-maximal effect. Put shortly: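 Wild-type DT40 cells (300/well) exposed to compounds for 40 hours at 37 C/5% CO2. Viability read by CellTiter-Glo luminescence after 30 min at room temperature.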
(In general: Quantitative high-throughput screening tests each substance at several concentrations.)

The nature of assay [2]: qHTS assay to identify small molecule antagonists of the androgen receptor (AR) signaling pathway - cell viability counter screen (AID 743033; also: nearly all actives have a fitted effect of over 45% in size; also: potency is read from the fitted curve at half-maximal effect).
The nature of assay [3]: qHTS assay to identify small molecule antagonists of the androgen receptor (AR) signaling pathway using the MDA cell line - cell viability counter screen (AID 743041; also: nearly all actives have a fitted effect of over 45% in size). In outline:
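Viability counter screen run alongside the AR antagonist reporter: cells seeded 5 h before compound, R1881 added, 16 h incubation at 37C without CO2, fluorescent CellTiter-Fluor signal quantified.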

Assay [4] in a line: qHTS assay to identify small molecule antagonists of the thyroid receptor (TR) signaling pathway - cell viability counter screen (AID 743064). Also: nearly all actives have a fitted effect of over 50% in size. Also: potency is read from the fitted curve at half-maximal effect. Put shortly:
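GH3.TRE-Luc rat pituitary cells carrying a TRE-luciferase reporter were treated with compound plus 1 nM T3 (final) for 23.5 h at 37 °C. Viability was then read in the same wells by CellTiter-Fluor fluorescence after a further 30 min.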

Assay [5] can be described thus: qHTS assay to identify small molecule antagonists of the estrogen receptor alpha (ER-alpha) signaling pathway - cell viability counter screen (AID 743074; calls by dose curve;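 also: HEK293 cells carrying ER-alpha-UAS-bla reporter stimulated with 17beta-estradiol; nearly all actives have a fitted effect of over 45% in size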).
The target of assay [6] is Estrogen receptor (Homo sapiens) (UniProt P03372). Description: qHTS assay to identify small molecule agonists of the estrogen receptor alpha (ER-alpha) signaling pathway (AID 743075; calls by dose curve;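 also: HEK293 GripTite cells with ER-alpha and UAS-driven beta-lactamase reporter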; also: potency is read from the fitted curve at half-maximal effect).
The target is the same in assay [7]. Description: qHTS assay to identify small molecule agonists of the estrogen receptor alpha (ER-alpha) signaling pathway using the BG1 cell line (AID 743079). Also: nearly all actives have a fitted effect of over 20% in size. To be noted: BG1Luc4E2 cells, ERE-luciferase agonist, 22 h.
Assay [8] can be described thus: qHTS assay to identify small molecule antagonists of the estrogen receptor alpha (ER-alpha) signaling pathway using the BG1 cell line (AID 743080; calls by dose curve;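 also: BG1 cells stimulated with 17beta-estradiol alongside compound; nearly all actives have a fitted effect of over 25% in size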; also: potency is read from the fitted curve at half-maximal effect). In outline: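 Quantitative HTS on the Tox21 10K library: BG1 cells with endogenous ER-alpha and ERE-luciferase reporter, 17beta-estradiol stimulation, 21.5 h compound exposure, luminescence endpoint with parallel fluorescence cytotoxicity counter-read.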

Assay [9] is described as follows: qHTS assay to identify small molecule antagonists of the estrogen receptor alpha (ER-alpha) signaling pathway using the BG1 cell line - cell viability counter screen (AID 743081).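 Also: compound given together with 17beta-estradiol as the ER stimulus; nearly all actives have a fitted effect of over 45% in size.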
Assay [10] concerns the target Aromatase (Homo sapiens) (UniProt P11511). Description: qHTS assay to identify aromatase inhibitors (AID 743083). Also: nearly all actives have a fitted effect of over 55% in size. Also: potency is read from the fitted curve at half-maximal effect.
Assay [11] in a line: qHTS assay to identify aromatase inhibitors - cell viability counter screen (AID 743084).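 Also: cells stimulated with testosterone during compound exposure; nearly all actives have a fitted effect of over 55% in size.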 Also: potency is read from the fitted curve at half-maximal effect.
The nature of assay [12]: qHTS assay for identifying genotoxic compounds that show differential cytotoxicity against isogenic chicken DT40 cell lines with known DNA damage response pathways - Rad54/Ku70 mutant cell line (AID 743015). Also: nearly all actives have a fitted effect of over 60% in size. Also: potency is read from the fitted curve at half-maximal effect.
Assay [13] has as its target Androgen receptor (Homo sapiens) (UniProt P10275). Description: qHTS assay to identify small molecule antagonists of the androgen receptor (AR) signaling pathway using the MDA cell line (AID 743042; also: nearly all actives have a fitted effect of over 55% in size). In outline: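 MDA-kb2 cells (human breast carcinoma, stably carrying an MMTV-luciferase reporter responsive to AR and GR) were plated at 3,000 cells/well and preincubated 5 hr at 37C, then given compound plus R1881 agonist for 16 h. ONE-Glo luminescence was read.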

The nature of assay [14]: qHTS assay to identify small molecule antagonists of the thyroid receptor (TR) signaling pathway (AID 743065). Also: nearly all actives have a fitted effect of over 55% in size. In outline:
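GH3.TRE-Luc rat pituitary cells carrying two TR response elements driving luciferase were plated for 4 h, given compound plus 1 nM T3 (final), and incubated 23.5 h at 37 C. ONE-Glo luminescence measured reporter inhibition; CellTiter-Fluor fluorescence tracked cytotoxicity.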

For assay [15], the system named is thyroid hormone receptor (rat, GH3 cells). Description: qHTS assay to identify small molecule agonists of the thyroid receptor (TR) signaling pathway (AID 743066; calls by dose curve).
The target in assay [16] is Estrogen receptor (Homo sapiens) (UniProt P03372). Description: qHTS assay to identify small molecule antagonists of the estrogen receptor alpha (ER-alpha) signaling pathway (AID 743069; active = well fitted curve in the direction sought with a large enough effect in the signal ratio in the repeat runs, not every such curve was filed as active; the % refers to the signal ratio). In outline: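 Estradiol-stimulated ER-alpha-UAS-bla HEK293 cells, 18 hr compound exposure at 37C. LiveBLAzer B/G substrate, 2 hr RT, fluorescence read.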
Assay [17] is described as follows: qHTS assay for identifying genotoxic compounds that show differential cytotoxicity against isogenic chicken DT40 cell lines with known DNA damage response pathways - Rev3 mutant cell line (AID 743014). Also: nearly all actives have a fitted effect of over 55% in size. Also: potency is read from the fitted curve at half-maximal effect.
% is scaled to controls: 0 for no effect and ±100 for the full control effect.

Sequence of Aromatase (Homo sapiens) (P11511 whole entry, looked up): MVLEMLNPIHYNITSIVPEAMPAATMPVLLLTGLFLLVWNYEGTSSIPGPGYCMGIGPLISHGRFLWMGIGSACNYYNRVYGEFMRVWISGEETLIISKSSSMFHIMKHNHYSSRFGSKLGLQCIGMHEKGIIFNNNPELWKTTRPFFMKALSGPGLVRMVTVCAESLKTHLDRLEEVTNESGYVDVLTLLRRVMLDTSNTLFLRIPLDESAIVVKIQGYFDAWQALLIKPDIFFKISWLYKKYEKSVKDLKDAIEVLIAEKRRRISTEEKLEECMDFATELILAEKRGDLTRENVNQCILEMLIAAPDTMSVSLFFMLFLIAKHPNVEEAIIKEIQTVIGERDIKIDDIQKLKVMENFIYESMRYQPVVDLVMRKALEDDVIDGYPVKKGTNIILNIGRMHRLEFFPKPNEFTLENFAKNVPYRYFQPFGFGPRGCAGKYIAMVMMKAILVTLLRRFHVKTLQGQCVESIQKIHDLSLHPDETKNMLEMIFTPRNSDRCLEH
Sequence of Estrogen receptor (Homo sapiens) (P03372 whole entry, looked up): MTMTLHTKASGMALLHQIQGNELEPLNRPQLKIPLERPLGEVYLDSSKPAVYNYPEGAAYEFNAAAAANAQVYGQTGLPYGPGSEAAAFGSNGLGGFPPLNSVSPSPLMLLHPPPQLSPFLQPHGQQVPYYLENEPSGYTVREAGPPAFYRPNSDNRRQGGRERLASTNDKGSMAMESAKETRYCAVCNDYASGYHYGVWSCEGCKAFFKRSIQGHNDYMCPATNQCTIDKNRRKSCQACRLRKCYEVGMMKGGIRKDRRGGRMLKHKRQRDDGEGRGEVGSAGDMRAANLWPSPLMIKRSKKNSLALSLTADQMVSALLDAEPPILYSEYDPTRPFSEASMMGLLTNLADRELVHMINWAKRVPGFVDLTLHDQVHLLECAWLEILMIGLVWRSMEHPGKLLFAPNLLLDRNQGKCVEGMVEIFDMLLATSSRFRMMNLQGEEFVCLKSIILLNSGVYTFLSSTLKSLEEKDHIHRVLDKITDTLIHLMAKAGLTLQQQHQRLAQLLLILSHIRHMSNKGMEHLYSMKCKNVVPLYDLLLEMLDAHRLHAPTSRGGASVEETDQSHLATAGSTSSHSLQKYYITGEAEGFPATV
Sequence of Androgen receptor (Homo sapiens) (P10275 whole entry, looked up): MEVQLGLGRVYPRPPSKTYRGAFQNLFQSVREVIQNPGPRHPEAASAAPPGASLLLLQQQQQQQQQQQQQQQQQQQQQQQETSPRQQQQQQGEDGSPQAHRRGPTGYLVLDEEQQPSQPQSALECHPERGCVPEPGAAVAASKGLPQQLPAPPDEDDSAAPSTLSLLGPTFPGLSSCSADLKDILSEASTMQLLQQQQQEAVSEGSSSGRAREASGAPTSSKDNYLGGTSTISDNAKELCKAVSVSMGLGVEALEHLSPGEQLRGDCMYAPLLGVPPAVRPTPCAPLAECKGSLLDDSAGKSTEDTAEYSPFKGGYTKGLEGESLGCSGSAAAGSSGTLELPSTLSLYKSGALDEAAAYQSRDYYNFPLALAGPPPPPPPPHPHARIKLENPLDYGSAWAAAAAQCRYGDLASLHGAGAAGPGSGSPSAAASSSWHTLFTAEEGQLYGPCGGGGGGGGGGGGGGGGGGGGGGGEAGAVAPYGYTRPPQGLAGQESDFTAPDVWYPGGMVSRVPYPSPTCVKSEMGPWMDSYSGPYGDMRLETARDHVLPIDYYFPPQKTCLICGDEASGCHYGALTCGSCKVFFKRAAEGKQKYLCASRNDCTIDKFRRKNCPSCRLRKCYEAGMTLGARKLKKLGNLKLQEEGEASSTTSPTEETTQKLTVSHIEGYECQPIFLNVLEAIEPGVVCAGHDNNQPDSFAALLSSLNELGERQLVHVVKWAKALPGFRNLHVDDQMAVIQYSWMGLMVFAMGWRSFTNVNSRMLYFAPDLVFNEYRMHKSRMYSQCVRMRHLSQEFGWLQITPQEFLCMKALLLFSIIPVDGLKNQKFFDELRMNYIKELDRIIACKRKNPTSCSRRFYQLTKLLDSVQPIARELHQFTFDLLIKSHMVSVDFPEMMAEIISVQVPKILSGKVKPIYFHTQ

Consider `O=C(NC(=O)c1c(F)cccc1F)Nc1cc(Cl)c(F)c(Cl)c1F`, for which the Potency in assay [1] was 8.42 µM (active). For the same compound, the Potency entry in [2], in assay [3], in [4], in [5], in [6] and in [8] was “inactive” in each case. Moreover, the Potency result in assay [9], in assay [10] and in [11] was “inactive” in each case. Besides, in [7] (at 70.3 µM (top of the series)), the activation was 11.8% (inactive).

As to `[O-][Br+2]([O-])O`, the Potency result in assay [1], in assay [12], in assay [2], in assay [13], in assay [4] and in [14] was “inactive” each time. For the same compound, the Potency result in [15], in [5], in [6], in assay [8], in assay [9] and in [10] was “inactive” in each case. For the same compound, in assay [11], the Potency result was “inactive”. Moreover, the activation in [7] (at 70.3 µM (top of the series)) was 1.35% (inactive).

For the compound `CN(C)C1CCCCC1`, the Potency result in [1], in [2], in assay [3], in assay [14], in [15] and in assay [16] was “inactive” throughout. In addition, the Potency entry in assay [5], in [6], in [8], in assay [9], in assay [10] and in assay [11] was “inactive” throughout.

For the compound `CON(C)C(=O)Nc1ccc(Br)c(Cl)c1`, the Potency in assay [17] was 61.1 µM (active). The Potency entry in [2], in assay [3], in [15], in assay [5], in [9] and in assay [10] was “inactive” in each case. In addition, the Potency entry in assay [11] was “inactive”.

As to `O=C1C2CC=CCC2C(=O)N1SC(Cl)(Cl)Cl` (centres undefined), the Potency is 473 nM (active) and 6.83 µM (active) and 120 nM (active) in assay [1]; 531 nM (active) and 683 nM (active) and 107 nM (active) in assay [17]; 596 nM (active) and 2.42 µM (active) and 135 nM (active) in assay [12]; “inactive and 3.41 µM (active)” in assay [2]; 6.68 µM (active) and 2.39 µM (active) in [4]; “inactive and 48.2 µM [activator] (active)” in [6]. In addition, the Potency in assay [8] is 26.6 µM (active); in assay [10], 13.3 µM (active) and inactive and 3.01 µM (active); in assay [11], “inactive and 21.3 µM (active)”. Besides, the Potency result in [15] and in [9] was “inactive” in each case.

For `NCCOS(=O)(=O)O`, the Potency result in [1], in assay [12], in assay [2], in [3], in assay [4] and in assay [15] was “inactive” each time. The Potency result in [16], in assay [5], in [6], in assay [8], in assay [9] and in assay [10] was “inactive” throughout. For the same compound, the Potency result in assay [11] is “inactive”. The activation in [7] (at 70.3 µM (top of the series)) was -1.11% (inactive).

Consider `CC[C@@H](CO)NC(=O)[C@@H]1C=C2c3cccc4c3c(cn4C)C[C@H]2N(C)C1`, for which the Potency in [1] is 13.3 µM (active). In addition, the Potency result in assay [2], in assay [3], in [4], in assay [15], in assay [5] and in assay [6] was “inactive” in each case. In addition, the Potency result in assay [8], in assay [9] and in assay [10] was “inactive” throughout. For the same compound, in assay [7] (at 70.3 µM (top of the series)), the activation was 13.7% (inactive).

On to `CCOP(=O)(CN(CCO)CCO)OCC`, for which the Potency entry in [1], in assay [17], in assay [12], in [2], in assay [3] and in [14] was “inactive” each time. The Potency entry in assay [15], in assay [16], in assay [5], in [6], in [8] and in assay [9] was “inactive” in each case. Besides, the Potency result in [10] and in assay [11] was “inactive” in each case. The activation in assay [7] (at 70.3 µM (top of the series)) was -2.5% (inactive).

As to `C/C=C/CC#N`, the Potency result in assay [1], in [2], in assay [3], in assay [14], in assay [15] and in [16] was “inactive” throughout. For the same compound, the Potency result in assay [6], in assay [8], in [9], in [10] and in assay [11] was “inactive” throughout.

For `c1ccc2c(c1)CCNC2`, the Potency entry in assay [1], in assay [17], in [12], in [2], in assay [3] and in [4] was “inactive” in each case. The Potency entry in [5], in assay [9], in assay [10] and in [11] was “inactive” each time.

In the case of `CC(C)NCC(O)c1ccc([N+](=O)[O-])cc1` (centres undefined), the Potency result in assay [1], in assay [17], in assay [2], in assay [3], in [14] and in assay [15] was “inactive” throughout. Besides, the Potency result in assay [5], in [9], in assay [10] and in [11] was “inactive” throughout.

For the compound `O=C(Cl)OCc1ccccc1`, the Potency entry in assay [1], in assay [12], in assay [2], in [3], in assay [16] and in [5] was “inactive” in each case. The Potency result in assay [6], in assay [8], in assay [9], in assay [10] and in assay [11] was “inactive” each time. Further, the activation in [7] (at 95 µM (top of the series)) is -4.92% (inactive).

`CS(=O)(=O)Cl`: the Potency result in assay [1], in assay [17], in [2], in assay [3], in [4] and in [14] was “inactive” in each case. Moreover, the Potency entry in [15], in assay [16], in [5], in [6], in [8] and in assay [9] was “inactive” throughout. Further, the Potency entry in assay [10] and in assay [11] was “inactive” throughout. Also, in assay [7] (at 95 µM (top of the series)), the activation was 7.45% (inactive).
